# In PubChem BioAssay (NCI):
# “And” between values parts separate entries of the source, which are not always exact repeats. Identical values can stand only once. This is part of a sample that, as a whole, favours compounds with a hit. Of some 83,000 tested, about 20% had one in any assay.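 Cells were grown in 96-well plates and exposed to the test compound at a single concentration for 48 hours; results are reported as percent growth, with values below 10 considered active.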 The source made the active and inactive calls.
# Test system: UACC-62 melanoma
# Experiment: NCI-60 one-dose screen, 48 h (100 = growth as untreated, 0 = no growth, -100 = all killed)
# Conditions: 10 µM unless noted
row,Compound,growth
1,CCOC(=O)C(=O)C(CCC(=O)c1ccc2ccccc2c1O)C(=O)OCC (stereo unspecified),85.4% [100 µM] (inactive) and 81.5% [100 µM] (inactive)
2,CC1OC23CCCCC2C(C#N)(C#N)C1(C#N)C(=N)O3 (stereo unspecified),-14.6% [100 µM] (active)
3,CSc1nc(Br)nc2ncn(C3CC(Oc4ccc(C)cc4)C(COc4ccc(C)cc4)O3)c12 (stereo unspecified),84.5% [100 µM] (inactive) and -65.3% [100 µM] (active)
4,Clc1c(Cl)c(Cl)c2nn(C3CCCO3)nc2c1Cl (stereo unspecified),-16.1% [100 µM] (active) and -100% [100 µM] (active)
5,C[C@@H]1C[C@](O)([C@@H](C)Cl)C(=O)O[C@@H]2CCN3CC=C(COC(=O)[C@]1(C)O)[C@H]23,77.3% [100 µM] (inactive) and 83.1% [100 µM] (inactive)
6,COc1ccc(/C=C2/NC(=S)N=C2Cl)cc1,82.8% [100 µM] (inactive) and 23.4% [100 µM] (inactive)
7,COC(=O)C(=O)C(C(=O)C(=O)Nc1ccc(Cl)c(Cl)c1)c1nc2ccc(C(=O)c3ccccc3)cc2[nH]c1=O (stereo unspecified),43.9% [100 µM] (inactive) and 6.66% [100 µM] (active)
8,COc1ccc(OC)c(N(CN2C(=O)CCC2C(=O)O)C(C)=O)c1 (stereo unspecified),80.4% [100 µM] (inactive) and 103% [100 µM] (inactive)
9,C[N+](C)(CCNC(=O)c1cccc2cc3ccccc3nc12)Cc1ccc([N+](=O)[O-])s1,63.1% [25 µM] (inactive) and 28.9% [25 µM] (inactive)
10,N#Cc1n[nH]n(-c2ccccc2)c1=O,91.7% [100 µM] (inactive) and 100% [100 µM] (inactive)
11,Cc1ccc(OCC2OC(n3cnc4c(Cl)nc(Cl)nc43)CC2Oc2ccc(C)cc2)cc1 (stereo unspecified),-90.8% [100 µM] (active) and -89.2% [100 µM] (active)
12,OCc1ccccc1OC1OC(CO)C(O)C(O)C1O (stereo unspecified),85.4% [100 µM] (inactive) and 95.9% [100 µM] (inactive)
13,CCC(C)C1(O)OC2CC3(C)OC(=CC3=O)/C(C)=C\C3OC(=O)C1(C)C32 (stereo unspecified),-34.4% [100 µM] (active) and -100% [100 µM] (active)
14,Cc1ccc(/C=N/Nc2cnccn2)s1,58.8% [100 µM] (inactive) and 98.5% [100 µM] (inactive)
15,C=CC(COC(=O)C(C)(C)OC(C)=O)c1ccc(OC(=O)C(C)C)c(OC)c1 (stereo unspecified),-92.2% [100 µM] (active) and -93.9% [100 µM] (active)
16,C=C1C(=O)OC2CC(C)C3(O)CCC(=O)C3(C)CC12 (stereo unspecified),9.02% [100 µM] (active) and 6.55% [100 µM] (active)
17,O=C1c2cccnc2-c2nccc3ccnc1c23,-95.5% [100 µM] (active) and -100% [100 µM] (active)
18,CC/C(Cl)=N\OC(=O)Nc1ccc(OC)cc1,-92.2% [100 µM] (active) and -94.2% [100 µM] (active)
19,O=C(O)CCCC(=O)Nn1c(Cc2ccc(Cl)cc2)n[nH]c1=O,70.6% [100 µM] (inactive) and 92.1% [100 µM] (inactive)
20,COC(=O)/C(=N\NC(=S)NN)C(C(=O)OC)C(=O)C(=O)Nc1cccc(C(F)(F)F)c1 (stereo unspecified),98.2% [100 µM] (inactive) and 59.6% [100 µM] (inactive)
21,CCOc1cc2c(cc1O)C=C[C@@H]1[C@@H]2CC[C@]2(C)[C@@H](O)CC[C@@H]12,-65.7% [100 µM] (active) and -100% [100 µM] (active)
22,Cc1ccc(/C=C2/N=C(N/N=C\c3ccccc3)NC2=O)cc1,28.2% [100 µM] (inactive) and 56.4% [100 µM] (inactive)
23,CO/C(N)=C(\C#N)N=Cc1ccc2ccccc2c1,-20.4% [100 µM] (active) and 1.77% [100 µM] (active)
24,COc1cc([C@H]2OC[C@H]3[C@@H]2CO[C@@H]3c2cc(OC)c3c(c2)OCO3)cc(OC)c1OC,43.3% [100 µM] (inactive) and 24% [100 µM] (inactive)
25,COc1cc2c(cc1C1COc3cc4occc4cc3C1=O)OCO2 (stereo unspecified),62.1% [100 µM] (inactive) and 73.4% [100 µM] (inactive)
26,NC(=O)CC1OC(=O)Cc2cc3c(c(O)c21)C(=O)c1c(O)cccc1C3=O (stereo unspecified),67.9% [100 µM] (inactive)
